{"source": "PubChem BioAssay AID1259376", "about": "(The Scripps Research Institute Molecular Screening Center, 2018)", "note": "About 360 (7.7%) of roughly 4,700 compounds were called active. Only a sample is shown. Values without a mark were called inactive.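 How the source made its calls: active means inhibition above a cutoff derived from the DMSO control wells (cut at about 30% in these data); inactive means the rest.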", "data": [{"assay": "bead signal artefacts at single dose – biochemical, AlphaScreen, triplicate, counter-screen for MITF inhibitor project (AID 1259376)", "settings": "LysRS AlphaScreen counterscreen, signal interference, at 2.6 µM, active compounds read high", "values": [{"smiles": "COc1cccc(CN2CCC(C(=O)NCCc3ccccc3)CC2)c1", "inhibition": "13.6%"}, {"smiles": "CCNc1nc(NCC)nc(C(=O)O)n1", "inhibition": "77% (active)"}, {"smiles": "O=C(c1ccccc1)N1CCN(C2CCCC2)CC1", "inhibition": "-2.61%"}, {"smiles": "CC(C)(C)NCC(=O)Nc1c2c(nc3ccccc13)N(Cc1ccccc1)CC2", "inhibition": "15.5%"}, {"smiles": "CN(C)CC(C)(C)CNCc1nnc(-c2ccccc2)o1", "inhibition": "-0.68%"}, {"smiles": "COc1cc(CN2CCN(Cc3ccccc3Br)CC2)cc(OC)c1", "inhibition": "9.78%"}, {"smiles": "Cc1cnc(NCc2ccc3c(c2)OCO3)nc1Nc1ccccc1", "inhibition": "7.89%"}, {"smiles": "COc1ccc(CN2CCN(Cc3ccccc3OC)CC2)cc1Br", "inhibition": "7.62%"}, {"smiles": "CCN(C(=O)Cc1nc(N)n[nH]1)C1(C(=O)Nc2ccccc2)CCCCC1", "inhibition": "100% (active)"}, {"smiles": "CCOc1ccc(OCCCCNCCO)cc1", "inhibition": "15.9%"}, {"smiles": "COc1ccc(CNCC2CN(CC(C)C)CCO2)cc1", "note": "(stereo not given)", "inhibition": "10.1%"}, {"smiles": "COc1cc(CN2CCN(Cc3ccc(Cl)cc3)CC2)c([N+](=O)[O-])cc1OC", "inhibition": "4.12%"}, {"smiles": "CC(C)CO/N=C1\\C[C@@H](O)[C@@H](O)[C@@H]2[C@@H]3C(=O)N([C@@H](C)c4ccccc4)C(=O)[C@@H]3CC[C@@H]12", "inhibition": "-1.34%"}, {"smiles": "NC(=O)COC(=O)/C=C/c1ccc(I)o1", "inhibition": "16.2%"}, {"smiles": "CN1CCN(CCOCCOc2ccccc2Cl)CC1", "inhibition": "11.5%"}, {"smiles": "CCN1CCN(CCOCCOc2ccccc2OCc2ccccc2)CC1", "inhibition": "9.59%"}, {"smiles": "COc1ccc(C(=O)COC(=O)CNS(=O)(=O)/C=C/c2ccc(C)cc2)cc1OC", "inhibition": "5.32%"}, {"smiles": "CCN(CCN(C)C)Cc1c(Cl)cccc1Cl", "inhibition": "-9.64%"}, {"smiles": "O=C(C1CCN(Cc2nc3ccccc3[nH]2)CC1)N1CCN(c2ccccn2)CC1", "inhibition": "13.8%"}, {"smiles": "COc1ccc(CN2CCC(C(=O)N3CCN(Cc4ccccc4)CC3)CC2)cc1", "inhibition": "8.38%"}, {"smiles": "CC1CCCCC1NC(=O)CSc1nnc(-c2ccncc2)n1CCCN(C)C", "note": "(stereo not given)", "inhibition": "14.7%"}, {"smiles": "CCN(C(=O)Cc1nc(N)n[nH]1)C1(C(=O)Nc2ccc(C)cc2)CCCCC1", "inhibition": "101% (active)"}, {"smiles": "C/C(N)=C(/C#N)C(=O)COC(=O)c1c2c(nc3ccccc13)/C(=C/c1ccco1)CC2", "inhibition": "-24.2%"}, {"smiles": "CSc1ccc(CN2CCN(S(=O)(=O)c3ccc([N+](=O)[O-])cc3)CC2)cc1", "inhibition": "30% (active)"}, {"smiles": "O=C(c1ccc2c(c1)C(=O)N(Cc1cccnc1)C2=O)c1ccc2c(c1)C(=O)N(Cc1cccnc1)C2=O", "inhibition": "24.6%"}, {"smiles": "CC[C@@H]1NC(=O)[C@H]2CN(C(=O)NCc3ccccc3)CCN2C1=O", "inhibition": "2.23%"}, {"smiles": "O=C(O)CCCCC1SCC2NC(=O)NC21O", "note": "(stereo not given)", "inhibition": "98.9% (active)"}, {"smiles": "COC(=O)C(C)CN1CCN(Cc2ccc3c(c2)OCO3)CC1", "note": "(stereo not given)", "inhibition": "13.8%"}, {"smiles": "O=C(c1cccc(Cl)c1)N1CCN(Cc2cccnc2)CC1", "inhibition": "7.21%"}, {"smiles": "COc1cccc(C(=O)N2CCN(Cc3cc(OC)c(OC)cc3OC)CC2)c1", "inhibition": "7.33%"}, {"smiles": "CCCCCOc1ccc(OC(=O)c2ccc(-c3ccc(CCC)cn3)cc2)cc1", "inhibition": "9.51%"}, {"smiles": "CS(=O)(=O)N1CCN(Cc2cccc(Cl)c2)CC1", "inhibition": "-4.82%"}, {"smiles": "CCCS(=O)(=O)N1CCN(Cc2cccc(Cl)c2)CC1", "inhibition": "13.1%"}, {"smiles": "Brc1cccc(CN2CCN(Cc3cccnc3)CC2)c1", "inhibition": "-5.02%"}, {"smiles": "O=C1c2ccccc2C(O)N1Cc1ccccc1Cl", "note": "(stereo not given)", "inhibition": "0.5%"}, {"smiles": "CCS(=O)(=O)N1CCN(C2CCCCC2C)CC1", "note": "(stereo not given)", "inhibition": "7.29%"}, {"smiles": "COc1ccccc1CN1CC(C)OC(C)C1", "note": "(stereo not given)", "inhibition": "3.15%"}, {"smiles": "COc1ccc(C(CNCc2cc(=O)oc3cc4c(cc23)CCC4)N2CCOCC2)cc1", "note": "(stereo not given)", "inhibition": "13%"}, {"smiles": "c1cc2c(cc1CNc1nc(Nc3ccc(N4CCOCC4)cc3)c3ncn(C4CCCCC4)c3n1)OCO2", "inhibition": "-14.4%"}, {"smiles": "COc1cccc(CN2CCN(CCCc3ccccc3)CC2CCO)c1", "note": "(stereo not given)", "inhibition": "-5.46%"}, {"smiles": "O=C(NN1C(=O)c2ccccc2C1=O)c1cccc(F)c1", "inhibition": "-4.68%"}, {"smiles": "O=C(O)CCCCCNC(=O)/C(=C\\c1ccco1)NC(=O)c1ccccc1", "inhibition": "-2.96%"}, {"smiles": "COc1ccc(NC(=O)CN2CCN(C)CC2)c(OC)c1", "inhibition": "13.8%"}, {"smiles": "COc1ccc(CN2CCN(Cc3cccnc3)CC2)cc1OCc1ccccc1", "inhibition": "10.3%"}, {"smiles": "c1cncc(CCNc2ccc3ncc(-c4cc5ccccc5o4)n3n2)c1", "inhibition": "6.63%"}, {"smiles": "Cc1ccc(C)c(OCCN2CCOCC2)c1C", "inhibition": "17.5%"}, {"smiles": "CC(C)(C)n1nnnc1C(c1ccc2ncccc2c1)N1CCSCC1", "note": "(stereo not given)", "inhibition": "30.7% (active)"}, {"smiles": "O=C(Cc1cccs1)N/N=C\\C=C\\c1ccco1", "inhibition": "-6.28%"}, {"smiles": "Fc1cccc(Cl)c1Cn1nnc(-c2ccncc2)n1", "inhibition": "12.8%"}, {"smiles": "Cn1c(=O)oc2cc(S(=O)(=O)N3CCC(C(=O)NC(C)(C)C)CC3)ccc21", "inhibition": "0.26%"}]}]}
